Screens (PubChem BioAssay)
Methyltransferases: Primary Screen for Target Class Profiling of Small Molecule Inhibitors of Methyltransferases. purified enzyme, MTase-Glo SAH luminescence; hits give low values. calls only at 40 µM. hit rate 3.9% among 25,000; call rule not given here
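Each enzyme was assayed with SAM and its substrate. SAH formation detected by MTase-Glo luminescence; single-point 40 uM screen[…].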
An asterisk follows results filed as active; i = inactive; + = active, no number; ! = not confirmed by another sample. Many of the other results were omitted from the sample, so hits are more common in it than they were. On the % scale 0 is the no-effect control and ±100 the full control effect.

SMILES | Methyltransferases
COc1ccc(N2C(=O)c3cc(C(C)C)nn3CC2(C)C(=O)NC2CCCCCC2)cc1 (stereo unspecified) | i
O=C(NCc1ccccc1Cl)c1ccc2c(=O)nc3c(-c4ccc(F)cc4)n[nH]n3c2c1 | i
COC(=O)c1cc2n(n1)CC(C)(C(=O)NC1CCCC1)N(Cc1ccc(OC)cc1OC)C2=O (stereo unspecified) | i
Cn1c(=O)n([C@H]2CCCN(S(=O)(=O)c3ccc4c(c3)OCCO4)C2)c2ncccc21 | i
COc1ccc(CNC(=O)Cn2nc3n(CCC(C)C)c(=O)c4ccccc4n3c2=O)cc1 | i
CC1(C(=O)NC2CCCCC2)Cc2ccccc2C(=O)N1CCN1CCOCC1 (stereo unspecified) | i
Cc1cccc(-c2[nH]c(CNc3ccccc3F)nc2-c2ccc3ncnn3c2)n1 | i
CCOC(=O)c1cc2n(n1)CC(C)(C(=O)NC1CCCCCC1)N(c1cccc(F)c1)C2=O (stereo unspecified) | i
CC(C)CCNC(=O)CCc1nnc2n(Cc3ccccc3)c(=O)c3ccccc3n12 | i
CCC(C)NC(=O)c1ccc2c(=O)n(C3CC3)c3nn(CC(=O)NCc4ccccc4)c(=O)n3c2c1 (stereo unspecified) | i
CC(C)N1Cc2cc(C(=O)NC3CCN(Cc4ccccc4)CC3)sc2C1 | i
CCc1cc2c(cc3n2CC(C(=O)NC2CCCCCC2)(c2ccccc2)N(Cc2cccc(F)c2)C3=O)s1 (stereo unspecified) | i
COc1cc(/C=C/C(=O)OC[C@H]2O[C@@H](OC3OC=C(C(=O)O)C4C(O)CC(C)(O)C34)[C@H](O)[C@@H](O)[C@@H]2O)cc(OC)c1O (stereo partly specified) | +
COCCN1C(=O)c2c(NC(C)=O)c3cc(F)ccc3n2CC1(C)C(=O)NC1CCCC1 (stereo unspecified) | i
CC1CCCCC1NC(=O)C1(C)Cn2c(nc3ccccc32)C(=O)N1Cc1ccc2c(c1)OCO2 (stereo unspecified) | i
O=C(/C=C/c1ccc(O)cc1)N[C@@H](Cc1ccc(O)cc1)C(=O)O | i
Nc1c2c(nc3ccccc13)CCCC2 | +
CC(C)C1c2cccn2CCN1C(=O)Nc1ccccc1Cl (stereo unspecified) | i
CC(C)NC(=O)c1ccc2c(=O)n(Cc3ccccc3)c3n[nH]c(=O)n3c2c1 | i
CC1CCN(CCCNC(=O)CCc2nnc3n(Cc4ccc(F)cc4)c(=O)c4ccccc4n23)CC1 | +
Nc1ncnc2c1c(-c1cccc(OCc3ccccc3)c1)cn2C1CC(CN2CCC2)C1 (stereo unspecified) | +
CC1(C(=O)NCc2ccccc2)Cc2ccccc2C(=O)N1Cc1cccc(Cl)c1 (stereo unspecified) | i
COc1ccc(OCC2CN(CC3CC3)[S+](=O)([O-])c3cnccc3O2)cc1 (stereo unspecified) | i
COc1ccc(-c2cc3n(n2)CC(C)(C(=O)NCc2ccccc2OC)N(c2ccc(C)cc2)C3=O)cc1 (stereo unspecified) | i
CC1(C(=O)NC2CCCCCCC2)Cn2c(cc3sccc32)C(=O)N1Cc1ccccc1Cl (stereo unspecified) | i
SMILES | Methyltransferases
CCCN1C(=O)c2nc3ccccc3n2CC1(C)C(=O)NC1CCCCC1 (stereo unspecified) | i
C[C@@H]1O[C@@H](O[C@H]2[C@H](O)[C@@H](O)[C@H](OC[C@H]3O[C@@H](OC(=O)[C@]45CCC(C)(C)C[C@H]4C4=CCC6[C@@]7(C)CC[C@H](O[C@@H]8OC[C@H](O)[C@H](O[C@@H]9O[C@H](CO)[C@@H](O)[C@H](O)[C@H]9O)[C@H]8O)[C@@](C)(CO)C7CC[C@@]6(C)[C@]4(C)CC5)[C@H](O)[C@@H](O)[C@@H]3O)O[C@@H]2CO)[C@H](O)[C@H](O)[C@H]1O (stereo partly specified) | i
Cc1ccc(NC(=O)Cn2c(=O)oc3cc(S(=O)(=O)N4CCCC4)ccc32)cc1 | i
CC1CCC(NC(=O)C2(C)Cn3c(cc4occc43)C(=O)N2CCc2ccccc2)CC1 (stereo unspecified) | i
CCCn1c(=O)c2cc(F)ccc2n2c(SCC(=O)Nc3ccc(OC)cc3)nnc12 | i
CCCCOc1ccc(C(=O)Nc2ccc(F)cc2F)cc1 | i
CC(C)=CCC[C@](C)(O[C@@H]1O[C@H](CO)[C@@H](O)[C@H](O)[C@H]1O)[C@H]1CC[C@]2(C)[C@@H]1[C@H](O)CC1[C@@]3(C)CC[C@H](O)C(C)(C)C3[C@@H](O[C@@H]3O[C@H](CO)[C@@H](O)[C@H](O)[C@H]3O[C@@H]3O[C@@H](C)[C@H](O)[C@@H](O)[C@H]3O)C[C@]12C (stereo partly specified) | i
COc1ccccc1CN1C(=O)c2cc3occc3n2CC1(C)C(=O)NC1CCC(C)CC1 (stereo unspecified) | i
Nc1nc(NCCNc2ncc(-n3ccnc3)c(-c3ccc(Cl)cc3Cl)n2)ccc1[N+](=O)[O-] | +
CC(C)c1cc(CNc2nc(Nc3cc(C4CC4)[nH]n3)cc(N3CCN(C)CC3)n2)on1 | +
CC(=O)NCC(=O)N1C2CCC1c1cc(Nc3ncc(C(F)(F)F)c(NC4CCC4)n3)ccc12 (stereo unspecified) | +
CCCN1C(=O)c2c(C(=O)NCc3cc(Br)ccc3OC)ncn2CC1(C)C(=O)NCCC(C)C (stereo unspecified) | i
CC1CCN(S(=O)(=O)c2ccc3c(c2)oc(=O)n3CC(=O)N2CCC(Cc3ccccc3)CC2)CC1 | i
O=C1NC(=O)C(c2c[nH]c3ccccc23)=C1c1c[nH]c2ccccc12 | +
Clc1ccc(C2(c3ccc(-c4cn[nH]c4)cc3)CCNCC2)cc1 | +
CCOC(=O)c1cc2n(n1)CC(C)(C(=O)NCCC(C)C)N(c1ccc(F)cc1)C2=O (stereo unspecified) | i
CC1(C(=O)NC2CCCCC2)Cc2ccccc2C(=O)N1CCc1ccccc1 (stereo unspecified) | i
CC(=O)N1CCN(C(=O)Cc2ccc(Nc3ncc(F)c(Nc4ccc(C(=O)Nc5ccccc5Cl)cc4)n3)cc2)CC1 | i
C=Cc1cc(O)cc2nc(-c3ccc(O)c(F)c3)oc12 | +
CCN1C(=O)c2cc(C(=O)Nc3cccc(Cl)c3C)nn2CC1(C)C(=O)NC1CCCC1 (stereo unspecified) | i
CC1CCCC(NC(=O)C2c3cccn3CC(=O)N2c2ccc(Cl)cc2)C1C (stereo unspecified) | i
Nc1ncnc2c1c(I)cn2C1OC(CO)C(O)C1O (stereo unspecified) | +
CC1(C(=O)NC2CCCCC2)Cn2c(ccc2-c2ccco2)C(=O)N1CCN1CCOCC1 (stereo unspecified) | i
COCCCNC(=O)C1(C)Cn2nc(-c3ccccc3)cc2C(=O)N1c1cc(C)cc(C)c1 (stereo unspecified) | i
CCCCN1C(=O)c2cc(C(=O)NCCC)nn2CC1(C)C(=O)NC1CCCC1 (stereo unspecified) | i
SMILES | Methyltransferases
CC(C)CNc1ccc2c(n1)C(C)(C(=O)NCc1cccnc1)CN(Cc1ccccc1)C2 (stereo unspecified) | i
CN(Cc1cccs1)Cc1cccn1C | i
COc1ccc(NC(=O)CCc2nnc3n(Cc4ccc(F)cc4)c(=O)c4ccccc4n23)cc1 | i
COc1ccc(CCNc2nc3c(S(=O)(=O)c4ccc(C)cc4)nnn3c3ccccc23)cc1OC | i
CNS(=O)(=O)CC1CCC(N(C)c2ncnc3[nH]ccc23)CC1 (stereo unspecified) | +
c1ccc2c(CCNc3ccc(Nc4ccncc4)cc3)c[nH]c2c1 | +
COc1ccc(CNC(=O)c2cc3n(n2)CC(C)(C(=O)NC2CCCC2)N(C)C3=O)cc1OC (stereo unspecified) | i
CCCCN1C(=O)c2cc(C(=O)N3CCN(c4ccccn4)CC3)nn2CC1(C)C(=O)NC1CCCC1 (stereo unspecified) | i
O=C(/C=C/c1ccc(O)cc1)O[C@@H]1C[C@@](O)(C(=O)O)C[C@@H](O)[C@@H]1O | i
NC1(C(=O)O)CCCCC1 | i
CCOc1ccc(CNC(=O)CN(C)S(=O)(=O)c2ccc3[nH]c4c(c3c2)CCCC4)cc1OC | i
Cc1ccc(C)c(S(=O)(=O)c2nnn3c2nc(NCCc2c[nH]c4ccccc24)c2ccccc23)c1 | i
Cc1cccc(N2C(=O)c3cc(-c4cccs4)nn3CC2(C)C(=O)NC2CCCCC2)c1C (stereo unspecified) | i
COc1ccc(S(=O)(=O)N2CCC(OCCOc3ccccc3)CC2)cc1 | i
CCC(C)NC(=O)c1ccc2c(=O)n(CCC(C)C)c3nn(Cc4ccc(C)cc4)c(=O)n3c2c1 (stereo unspecified) | i
